# Only some compounds are listed: those with a hit (about 4.6% of all), similar ones and a draw of the others.
# TIM10 inh: growth inhibitors of isogenic TIM10 control yeast, primary screen, counter-screen for tim10-1 yeast inhibitor project, luminescence, uHTS; actives 1.4% (n = 330,000); AID 463195, 2010; inhibition, % at 10 µM; S. cerevisiae TIM10 strain growth, BacTiter-Glo luminescence, 24 h;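 active means inhibition of 40% or more at the single tested concentration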;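 further: wild-type TIM10 isogenic control strain grown at permissive 25 °C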
# tim23-1 inh: growth inhibitors of tim23-1 mutant yeast, primary screen, luminescence, uHTS; actives 1.3% (n = 330,000); S. cerevisiae tim23-1 growth, BacTiter-Glo luminescence, 24 h; inhibition, % at 20 µM;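 active means growth inhibition of the mutant yeast at or above 50%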;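 further: temperature-sensitive mutant grown at 25 °C; plate controls were DMSO-treated mutant yeast for no effect and medium wells lacking yeast for full effect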
# SKKanGAS inh: S. pyogenes SKKanGAS growth inhibitors in kanamycin, primary screen, streptokinase expression inhibitor project, SKKanGAS strain, BacTiter-Glo luminescence. inhibition, % at 7.5 µM. 6 h. AID 1662, 2009. actives 1.3% (n = 300,000);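 active means mean replicate score, as percent of positive control median, at least 50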;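 further: strain carries kanamycin resistance gene driven by streptokinase promoter and grows in 40 µg/ml kanamycin; loss of luminescence reflects streptokinase promoter inhibition or plain growth inhibition; 0% = median of DMSO wells and 100% = positive control at its reference dose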
# NALP3 yeast inh: NALP3 inflammasome inhibitors in reconstituted yeast, primary screen, luminescence, uHTS; AID 2825, 2010; actives 0.39% (n = 330,000); inhibition, % at 10 µM; Yeast reconstituted NLRP3/ASC/caspase-1, beta-gal luminescence, 24 h;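 active means inhibition of 50% or more; inactive means inhibition below 50%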;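 further: plate controls were induced DMSO wells for no effect and uninduced yeast grown without galactose for full effect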
# PfHsp90 yeast 2: growth inhibition of PfHsp90-expressing yeast, primary screen, antimalarial PfHsp90 inhibitor project, S. cerevisiae, BacTiter-Glo luminescence, single point, set 2; BacTiter-Glo ATP, 48 h; yeast lacking PDR1 and PDR3 efflux regulators; inhibition, % at 9.4 µM; actives 0.32% (n = 310,000);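 active means every replicate shows inhibition above about 80%, whatever the replicate mean, limit read from the data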;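 further: 0% = DMSO neutral controls and 100% = 20 µM radicicol positive controls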
# tim10-1 inh: growth inhibitors of tim10-1 mutant yeast, primary screen, luminescence, uHTS; actives 2.2% (n = 330,000); S. cerevisiae tim10-1 ts strain growth, BacTiter-Glo, 24 h; AID 463190, 2010; inhibition, % at 20 µM;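 active means inhibition of at least 40%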;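 further: mutant grown at 25 °C; 0% = DMSO wells with yeast and 100% = wells holding no yeast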
# tim23-1 conf: tim23-1 mutant yeast growth inhibitors, confirmation, luminescence, single concentration; shares compounds with tim23-1 inh; S. cerevisiae tim23-1 growth, BacTiter-Glo luminescence, 24 h; inhibition, % at 20 µM; actives 83% (n = 4,400);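 active means inhibition above about 39% in either of two replicate wells at 20 µM, limit read from the data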;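 further: temperature-sensitive tim23-1 mutant grown at 25 °C; 0% = DMSO wells with yeast and 100% = medium wells without yeast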
# The depositor's hits bear a star; ? = inconclusive; . = no result given.
SMILES,TIM10 inh,tim23-1 inh,SKKanGAS inh,NALP3 yeast inh,PfHsp90 yeast 2,tim10-1 inh,tim23-1 conf
O=C(CN1C(=O)S/C(=C\c2ccc(F)cc2)C1=O)Nc1cccc(S(=O)(=O)NCc2ccco2)c1,-12,-11,15,3,.,2,.
CC1=C(C(=O)OCc2ccccc2)N2C(=O)[C@@H](NC(=O)COc3ccccc3)[C@H]2SC1,-8,28,4,-1,18,18,.
Oc1ccc(/C=C/c2ccnc3ccccc23)cc1,24,12,-4,21,3,20,.
Cc1ccc(/C=C/C(=O)c2c(C)nc3ccccn23)cc1,39,35,23,20,-38,37,.
CCOc1ccc2oc(C(=O)Nc3ccc4c(c3)OCO4)c(C)c2c1,12,95*,16,33,-7,-6,17
c1ccc(CC(Nc2ccccn2)c2ccccc2)cc1 (stereo not given),38,52*,-7,20,-10,35,41*
O=C(CCc1ccccc1)NC(=S)Nc1ccccc1Br,29,50*,-9,23,-30,-9,32
O=C(c1cc(C(=O)c2ccco2)cc(C(=O)c2ccco2)c1)c1ccco1,-11,-29,-12,19,-27,12,.
CCOC(=O)c1c(-c2ccccc2)oc2ccc(O)cc12,19,59*,4,18,-31,13,56*
c1ccc(N2CCN(Cc3ccnc4ccccc34)CC2)cc1,7,3,-10,1,.,4,.
O=C(NC(=S)NCCc1ccccc1)c1ccccc1F,33,51*,-7,-16,-44,35,44*
COc1ccc(Cn2c(-c3ccc(OC)cc3)nc3ccccc32)cc1,17,41,8,24,23,36,.
COc1cc(S(=O)(=O)n2nnc3ccccc32)c(OC)cc1Cl,25,61*,-1,21,12,40,56*
C#CCOCCOCCOCCNc1nc(N2CCN(C(=O)CCCCCCCCCCNC(=O)[C@H]([C@@H](C)CC)n3cc(CCCCN=C(N)N)nn3)CC2)nc(N2CCN(C(=O)CCCCCCCCCCNC(=O)[C@H](CCCCN)n3cc(C)nn3)CC2)n1,12,58*,.,17,.,36,41*
COc1cccc(CNc2ccc([N+](=O)[O-])cc2Cl)c1O,13,58*,22,36,-30,36,65*
CCOC(=O)C1=C(C2=CCCCC2)c2ccc(OC)cc2N(S(=O)(=O)C(F)(F)F)C1C(=O)OCC (stereo not given),25,53*,.,.,-15,36,40*
Cc1cc(C)c2nc(NNC(=O)c3ccc(S(=O)(=O)N4CCCCC4)cc3)sc2c1,-18,29,?,8,13,-4,.
Nc1n[nH]c(C2CC2)c1N=Nc1ccc(Cl)c(Cl)c1,39,69*,82*,30,.,35,9
CCCOc1ccc(-c2csc(N)n2)cc1[N+](=O)[O-],32,57*,-3,35,-7,21,57*
COc1ccc(CCC(=O)Nc2cccc(Cl)c2)cc1,33,59*,10,29,-3,11,65*
O=C(/C=C/c1ccccn1)c1ccc(Br)cc1O,.,.,.,.,-100,.,.
O=C(c1ccccc1)N1N=C(c2cccs2)CC1c1ccccc1O (stereo not given),14,57*,-11,15,3,12,43*
N#Cc1cccc(CN2CCC(=O)N([C@H](CO)Cc3ccccc3)CC2)c1,-7,-4,1,6,-2,-5,.
CN(C(=O)c1ccco1)c1nnc(C23CC4CC(CC(C4)C2)C3)s1,12,55*,1,18,-4,20,59*
O=C(N/N=C/c1ccc(Br)s1)c1c[nH]c2ccccc12,2,55*,2,1,32,-14,46*
CCCNC(=O)CSc1nc(COc2ccccc2)nc2ccccc12,-21,11,-21,42,9,24,.
COc1cccc(-c2onc3ccc(C(=O)/C=C/N(C)C)cc23)c1,26,29,8,12,-22,29,.
Nc1ccc(N=Nc2ccccc2O)c(N)c1,22,55*,10,42,.,25,46*
